Source: PubChem BioAssay (NCATS)
Records with an inconclusive call do not appear. The source made the active and inactive calls. The call rests on the fitted dose curve; in most records, active means well fitted inhibition curve with a large enough effect; inconclusive means small, poorly fitted or top-dose-only effect; inactive means flat fitted curve, though single readings scatter.

Target: Calcium and integrin-binding protein 1 (Homo sapiens) (UniProt Q99828)
Assay: Primary qHTS for Identification of Calcium Integrin Binding Protein 1 (CIB1) Competitor (AID 1508620); further: top concentration of the series differs between compounds
Settings: CIB1-GST / FITC-alphaIIb peptide fluorescence polarization; series mostly up to 114 µM; activity change, negative = inhibition: at the top concentration
Procedure, shortened: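 Fluorescence polarization competition: GST-tagged CIB1 (1 uM final) preincubated with compound 15 min at room temperature, then FITC-labelled alphaIIb peptide (100 nM final) added. After 15 min at room temperature, polarization read at Ex 480/Em 540.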
On the % scale 0 is the no-effect control and ±100 the full control effect.

Chain of Calcium and integrin-binding protein 1 (Homo sapiens) (Q99828 whole entry, looked up): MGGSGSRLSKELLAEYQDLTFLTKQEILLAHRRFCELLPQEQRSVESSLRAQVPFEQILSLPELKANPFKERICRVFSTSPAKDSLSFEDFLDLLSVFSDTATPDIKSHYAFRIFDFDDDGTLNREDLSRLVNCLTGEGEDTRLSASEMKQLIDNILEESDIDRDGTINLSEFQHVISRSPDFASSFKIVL

Row | SMILES | activity change, negative = inhibition
1 | CCNC(=O)c1ccc(-c2ccc3ncnc(NCCc4cnc[nH]4)c3c2)o1 | -12.5% (inactive)
2 | O=C(Nc1ccc(-c2nc3ccccc3[nH]2)cc1)c1ccc(Oc2ccccc2)cc1 | 8.91% (inactive)
3 | COc1ccc(C2N=C(Nc3nc4ccccc4o3)NC3=C2C(=O)CCC3)cc1 (stereo not drawn) | -10.4% (inactive)
4 | Cc1cccc(CNc2ncnc3ccc(-c4cccc(C)c4)cc23)c1 | 4.09% (inactive)
5 | CN(CCc1cccs1)c1ncnc2ccc(-c3ccc4c(c3)OCO4)cc12 | 3.79% (inactive)
6 | Cc1cc2c(s1)c1cnn(Cc3c(F)ccc(F)c3F)c(=O)c1n2C | 4.36% (inactive)
7 | O=c1c2ccccc2nc2sc(NCc3ccccc3)nn12 | 10.8% (inactive)
8 | Cc1cccc(-c2ccc3ncnc(NCc4cccc(F)c4)c3c2)c1 | 0.984% (inactive)
9 | Fc1cc(Nc2nc(-c3ccncc3)nc3ccccc23)ccc1-c1ccnc(C(F)(F)F)c1 | 8.08% (inactive)
10 | O=C(Cc1nnc(CNC(=O)c2ccccc2)s1)Nc1ccc(C(F)(F)F)cc1Cl | -0.0839% (inactive)
11 | Cc1ccc(C(=O)NCC(=O)OC(C(=O)Nc2cc(C(F)(F)F)ccc2Cl)c2ccccc2)cc1 (stereo not drawn) | -2.74% (inactive)
12 | Cn1ccc2cc(-c3ccc4ncnc(NCc5ccc6c(c5)OCO6)c4c3)ccc21 | 4.76% (inactive)
13 | Nc1c(-c2ccncc2)cc[nH]c1=O | -16.6% (inactive)
14 | COc1cccc(CNc2ccc(S(=O)(=O)Nc3nc4c(C)cccc4s3)cc2)c1O | -19.2% (inactive)
15 | Cc1cc(C)c(C)c(S(=O)(=O)N2CCN(S(=O)(=O)c3ccc4c(c3)OCCO4)CC2)c1C | -2.41% (inactive)
16 | Cc1cc(C)nc(NC(=S)N2CCN(c3ccccc3C#N)CC2)c1 | -10.5% (inactive)
17 | Cn1cnc(CCNc2ncnc3ccc(-c4ccc5c(c4)OCO5)cc23)c1 | -1.33% (inactive)
18 | O=C1c2ccccc2C(=O)N1c1cccc2cccnc12 | 6.96% (inactive)
19 | CC(C)c1ccccc1-c1ncc(F)c(NCc2ccc(-c3cccnc3)s2)n1 | -0.0334% (inactive)
20 | CCc1cccc(Nc2nn3c(=O)c4ccccc4nc3s2)c1 | 2.87% (inactive)
21 | Clc1cccc(-c2nc(-c3ccc(-c4nn[nH]n4)cc3)no2)c1 | -16.1% (inactive)
22 | COc1cccc(Cn2ncc3c4sc(B(O)O)cc4n(C)c3c2=O)c1 | -10.8% (inactive)
23 | CN(c1cccc2cccnc12)S(=O)(=O)c1ccccc1 | -2.08% (inactive)
